Screening results deposited in PubChem BioAssay by NMMLSC.
Most compounds without a hit are left out; they make up all but 3.5% or so of the library.
Anthrax LF prot: anthrax lethal factor protease inhibition; P15917; multiplex microsphere protease cleavage assay, LF; inhibition, % at 10 µM; 360,000 compounds, 0.12% hits; AID 588501; further: plate controls were buffer without enzyme for full effect and enzyme alone for no effect
Target sequence (P15917 whole entry, looked up): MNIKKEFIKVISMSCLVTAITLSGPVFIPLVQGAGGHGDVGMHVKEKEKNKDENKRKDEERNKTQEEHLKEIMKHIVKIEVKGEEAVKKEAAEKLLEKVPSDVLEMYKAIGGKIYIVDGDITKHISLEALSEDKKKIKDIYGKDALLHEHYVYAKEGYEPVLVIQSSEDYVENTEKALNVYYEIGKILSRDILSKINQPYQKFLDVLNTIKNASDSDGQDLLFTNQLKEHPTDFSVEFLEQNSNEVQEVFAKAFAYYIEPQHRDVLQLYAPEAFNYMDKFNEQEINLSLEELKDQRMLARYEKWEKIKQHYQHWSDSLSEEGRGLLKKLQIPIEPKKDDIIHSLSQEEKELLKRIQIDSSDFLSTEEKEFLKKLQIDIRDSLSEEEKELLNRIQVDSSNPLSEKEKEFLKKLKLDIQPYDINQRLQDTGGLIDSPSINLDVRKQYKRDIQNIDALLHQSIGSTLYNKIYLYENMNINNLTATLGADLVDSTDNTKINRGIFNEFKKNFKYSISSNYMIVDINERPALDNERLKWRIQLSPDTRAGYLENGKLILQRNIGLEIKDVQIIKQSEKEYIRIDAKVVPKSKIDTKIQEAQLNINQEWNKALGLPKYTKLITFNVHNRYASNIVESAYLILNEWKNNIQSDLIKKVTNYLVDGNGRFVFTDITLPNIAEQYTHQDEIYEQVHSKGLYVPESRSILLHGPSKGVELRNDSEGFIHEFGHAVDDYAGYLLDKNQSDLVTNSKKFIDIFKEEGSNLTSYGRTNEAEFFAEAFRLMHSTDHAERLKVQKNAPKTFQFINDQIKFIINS
BoNT-A LC inh2: blocks Botulinum neurotoxin A light chain protease; inhibition, % at 10 µM; 360,000 compounds, 0.17% hits; AID 588499; multiplex microsphere protease substrate cleavage, flow cytometry; further: plate controls were buffer without enzyme for full effect and enzyme alone for no effect
BoNT-F LC inh: blocks Botulinum neurotoxin F light chain protease. Multiplex microsphere protease cleavage assay, flow cytometry. inhibition, % at 10 µM. 360,000 compounds, 0.22% hits. AID 588497; in the data active means inhibition above about 35%, passing the limit was not always enough; inconclusive means no clear call, values can overlap the other calls; further: plate controls were buffer without enzyme for full effect and enzyme alone for no effect
Bead autofluor: flagged as autofluorescent in microsphere protease counterscreen; 360,000 compounds, 3.1% hits; compound autofluorescence counterscreen, microsphere flow cytometry; stronger effect = higher value; fluorescence intensity (test concentration not listed); AID 624483; in the data active means fluorescence intensity above about 16000; inconclusive means no clear call, values can overlap the other calls
Starred values were filed as active, the others as inactive; ? = inconclusive. Unless noted, no stated cut-off is given here; in the data, active means inhibition above about 30%; inconclusive means no clear call, values can overlap the other calls; inactive means below that.

SMILES	Anthrax LF prot	BoNT-A LC inh2	BoNT-F LC inh	Bead autofluor
CN1C(=O)c2ccccc2Sc2ccc(C(=O)N3CCC4(CC3)OCCO4)cc21	-4.0	2.8	2.0	19800*
COc1cc(OC)c(OC)cc1CN1CCN(c2ccccc2OC)CC1	0.9	?	-4.6	24136*
O=[N+]([O-])c1cc(Br)c(O)c(/C=N/Nc2nnnn2-c2cccc3ccccc23)c1	-2.8	-0.4	-0.6	22718*
O=[N+]([O-])c1c(O)c(Cl)cc(Cl)c1Cl (tested in a mixture with another compound)	-0.4	-0.3	1.5	3024
COc1cccc(-c2nnc(SCC(=O)Nc3ccc(OC)c(OC)c3)n2N)c1	-1.3	-1.5	-4.5	23134*
CCc1c(C)c(C#N)c2nc3ccccc3n2c1NCCN(C)C	-7.1	6.6	6.9	17739*
CCOc1nc(NCCc2ccc(OC)c(OC)c2)nc(N2CCN(c3ccc(OC)cc3)CC2)n1	-1.8	-0.8	-0.6	23445*
C/C(Cl)=C/CSc1nnc2n(N)c(=O)c3ccccc3n12	-2.8	0.4	-1.5	23180*
Cc1ccc(-c2cc(C(=O)N(C)CC(=O)Nc3ccccc3Br)c3ccccc3n2)o1	-1.4	4.6	6.4	?
CCCS(=O)(=O)NC(=O)C1(C)CCCN(C(=O)C(C)(C)Oc2ccc(Cl)cc2)C1 (stereo not drawn)	-3.5	0.4	-1.6	3252
S=C1NC[C@H](Cc2ccccc2)N1CCc1cccc2ccccc12	6.9	-0.1	-5.9	4007
CC1(C)Cc2c(sc3nc(-c4ccccc4)oc(=O)c23)CO1	0.9	0.3	-2.5	2431
COc1ccc(C)cc1S(=O)(=O)N1CCC(C)CC1	3.3	3.8	5.4	21743*
COc1ccc(C(O)P(=O)(OC2CCCCC2)c2ccc(N(C)C)cc2)cc1OC (stereo not drawn)	-1.2	0.3	-1.3	22879*
Cn1cc(Br)c(C(=O)n2cc(Br)cn2)n1	-0.5	-0.1	-2.9	4977
O=C(NC(c1ccc(-c2ccccc2)cc1)c1cnccn1)C1CCN(CCOc2ccc(F)cc2)CC1 (stereo not drawn)	-3.9	-0.5	-11.8	4449
CCc1ccccc1NC(=O)CSc1n[nH]c(-c2cccnc2)n1	5.1	-0.4	-18.0	3495
C/C(=N\NC(=O)c1cccc(N/N=C(\C)c2cc(O)ccc2O)c1)c1cc(O)ccc1O	-2.6	-0.7	-8.4	2079
Cn1c(SCC(=O)N2CCCc3ccccc32)nnc1-c1cccs1	-4.5	-1.0	0.8	23321*
C=C1[C@H](C)CN[C@H]1CCO	-8.7	-0.2	-8.4	3103
Cc1ccc(SC(=O)c2c(C)noc2-c2cc(C)on2)cc1	3.5	-4.6	?	3395
Cc1cc(=O)[nH]c(SCc2nnc(-c3ccccc3)o2)n1	-1.3	-0.4	-3.6	3015
COc1ccc(NS(=O)(=O)c2ccc(OC)c(OC)c2)cc1OC	-4.8	-1.4	-3.6	4547
Cc1ccccc1N1CC(=O)N(c2ccccc2C)CC1=O	-5.1	-1.0	-9.9	2865
C=CCn1c(O)c(C(C)=NCc2ccco2)c(=O)[nH]c1=O	0.2	-0.3	0.1	21930*
SMILES	Anthrax LF prot	BoNT-A LC inh2	BoNT-F LC inh	Bead autofluor
CCOC(=O)C1(CCOc2ccccc2)CCN(Cc2ccc(O)c(OC)c2)CC1	-6.3	-0.6	19.2	4934
Cc1ccc(/C=C(\NC(=O)c2ccccc2)C(=O)N2CCCC2C(=O)O)cc1 (stereo not drawn)	0.6	-0.4	6.2	4602
Cn1c(-c2ccc3c(c2)OCO3)cnc1NCc1ccc(Cl)cc1	-10.6	-1.8	-4.1	21164*
COC(=O)c1cccnc1-n1c(=O)c2cccnc2n(Cc2ccc(Cl)cc2)c1=O	-1.2	0.2	1.7	22186*
Cc1ccccc1N1CCN(Cc2c(C#N)c3ccccc3n2C)CC1	-1.3	-3.9	-6.1	23866*
CCOC(=O)c1cccc(NC(=O)CN(c2ccc(OC)cc2)S(=O)(=O)c2c(C)noc2C)c1	-1.9	0.3	-1.9	20239*
CC(C)(C)NC(=O)CN(C(=O)CNC(=O)c1cccs1)c1ccc2c(c1)OCCO2	1.5	-0.1	-14.5	8800
CCOc1cc(N2CCOCC2)c(OCC)cc1NC(=O)COC(=O)c1cc2ccccc2cc1O	0.1	-0.3	-1.6	2443
COC(=O)[C@]12CCCCC=C1N(Cc1cccc3ccccc13)C(=O)[C@H](CC(=O)N1CCN(C(=O)c3ccco3)CC1)C2	0.6	0.1	-1.7	5058
C=CCn1c(SCc2csc(C)n2)nc2sc3c(c2c1=O)CCCCC3	-5.5	2.0	3.2	21298*
Cc1cccc(C(=O)OC(C)C(=O)N2CCc3ccccc3C2)c1C (stereo not drawn)	-2.0	2.3	-4.5	5552
O=C1CCCN1CN(C(=O)c1ccccc1)c1ccccc1	2.9	-0.2	-1.3	3388
Cc1cc2ncn(/N=C/c3cccnc3)c2cc1C	-3.3	0.5	16.5	4414
Cc1ccc2nc(NC(=O)CCNS(=O)(=O)c3ccc(Br)s3)sc2c1	-6.4	0.8	0.6	23058*
COc1ccc(OC)c(NC(=O)CNC(=O)c2ccc([N+](=O)[O-])cc2)c1	9.0	0.2	1.8	3409
CSc1nsc(SC)c1-c1ccc(Cl)cc1	-2.8	-0.4	-1.2	2892
COCCN(C(=O)c1ccccc1F)c1nnc(-c2ccc(OC)cc2)s1	5.7	2.1	6.9	4459
Cc1ccc(S(=O)(=O)Nc2ccc(Cl)cn2)cc1C	6.2	-2.2	19.4	4121
COC(=O)c1ccc(NC(=O)CSCc2ccc(C)cc2)cc1	-3.5	1.0	0.5	22818*
CCOC(=O)N1CCC(n2c(=S)[nH]c3cc(OCC)c(OCC)cc3c2=O)CC1	-5.0	?	8.8	18805*
O=C(CCc1ccc(S(=O)(=O)N2CCOCC2)cc1)Nc1nccs1	-4.4	0.0	-0.2	2844
CCOC(=O)c1cccc(S(=O)(=O)N(CCO)Cc2cc3cc(OC)c(OC)cc3[nH]c2=O)c1	2.9	-1.1	-1.3	24123*
CCOC(=O)C(C)n1cnc2c(nnn2Cc2ccc(C)cc2)c1=O (stereo not drawn)	-0.5	?	-0.1	20875*
O=C(Cn1c(=O)n(-c2ccccc2)c(=O)c2sccc21)N1CCCC1	0.0	-0.6	-4.1	23839*
COc1ccc(N2C(=O)CCC2=O)cc1	-2.0	?	4.6	20610*
SMILES	Anthrax LF prot	BoNT-A LC inh2	BoNT-F LC inh	Bead autofluor
COc1cc2cc(CN(CCO)S(=O)(=O)c3ccccc3Cl)c(=O)[nH]c2cc1OC	-1.6	?	-1.7	16702*
COc1ccccc1CCNC(=O)CCNS(=O)(=O)c1ccc(NC(C)=O)cc1	1.7	-3.5	-12.3	6410
CC(C)c1ccc(-c2nnn(CCC#N)n2)cc1	-0.4	-1.2	-5.1	4987
O=C(OCC(=O)N1CCN(c2ccccc2)CC1)c1cc(Cl)ccc1[N+](=O)[O-]	-2.0	-2.5	-7.4	5467
O=C(Cn1cnc2ccccc2c1=O)OCCCCN1C(=O)c2ccccc2C1=O	-3.8	-1.9	-5.3	23990*
O=C1CN(c2ccccc2Cl)C(=O)CN1c1ccccc1Cl	-2.2	-1.3	-3.6	23954*
